One may read the residual activity as the signal under treatment as a percentage of the control signal.

In assay [1] the target is T1, Serine/threonine-protein kinase TBK1 (Homo sapiens) (UniProt Q9UHD2).
T1 sequence (whole entry): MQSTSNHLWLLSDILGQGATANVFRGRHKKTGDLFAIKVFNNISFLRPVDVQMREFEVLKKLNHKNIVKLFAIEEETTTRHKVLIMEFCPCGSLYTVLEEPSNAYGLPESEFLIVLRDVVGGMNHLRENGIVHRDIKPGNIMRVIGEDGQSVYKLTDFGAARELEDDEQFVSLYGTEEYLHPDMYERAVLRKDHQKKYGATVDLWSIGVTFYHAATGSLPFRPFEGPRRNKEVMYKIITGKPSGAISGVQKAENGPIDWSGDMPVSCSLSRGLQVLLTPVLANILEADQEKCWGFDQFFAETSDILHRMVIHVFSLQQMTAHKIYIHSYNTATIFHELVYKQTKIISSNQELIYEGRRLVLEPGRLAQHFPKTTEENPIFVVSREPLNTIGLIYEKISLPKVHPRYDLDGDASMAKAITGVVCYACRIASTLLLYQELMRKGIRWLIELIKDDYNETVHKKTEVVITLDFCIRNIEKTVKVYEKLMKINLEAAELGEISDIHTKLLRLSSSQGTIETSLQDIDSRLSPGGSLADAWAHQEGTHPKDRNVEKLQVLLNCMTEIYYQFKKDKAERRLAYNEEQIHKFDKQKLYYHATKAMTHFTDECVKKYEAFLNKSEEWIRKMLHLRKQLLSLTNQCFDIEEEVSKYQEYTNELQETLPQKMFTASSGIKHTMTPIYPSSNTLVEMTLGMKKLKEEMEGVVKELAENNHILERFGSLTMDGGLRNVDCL
Conditions: at 10 µM.

The target of assay [2] is T2, TGF-beta receptor type-1 (Homo sapiens) (UniProt P36897).
T2 sequence (whole entry): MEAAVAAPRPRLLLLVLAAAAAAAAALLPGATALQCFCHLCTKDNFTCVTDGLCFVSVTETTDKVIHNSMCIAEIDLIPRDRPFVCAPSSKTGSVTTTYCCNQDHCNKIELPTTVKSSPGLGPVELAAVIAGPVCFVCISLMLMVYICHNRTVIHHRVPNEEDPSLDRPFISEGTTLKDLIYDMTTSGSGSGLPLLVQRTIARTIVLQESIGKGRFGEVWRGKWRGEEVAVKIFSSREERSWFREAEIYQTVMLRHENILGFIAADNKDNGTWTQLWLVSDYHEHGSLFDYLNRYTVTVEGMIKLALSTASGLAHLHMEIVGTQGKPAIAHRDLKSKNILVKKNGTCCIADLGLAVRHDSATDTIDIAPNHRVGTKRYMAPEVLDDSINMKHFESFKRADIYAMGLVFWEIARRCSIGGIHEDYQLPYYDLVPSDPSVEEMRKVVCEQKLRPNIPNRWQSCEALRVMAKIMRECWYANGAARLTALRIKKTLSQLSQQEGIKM
Conditions: at 1 µM.

The target of assay [3] is T2, TGF-beta receptor type-1 (Homo sapiens). Conditions: at 10 µM.
For assay [4], the target named is Insulin-like growth factor 1 receptor (Homo sapiens) (UniProt P08069). Conditions: at 1 µM.
Assay [5] shares this target. The conditions noted are these: at 10 µM.
Assay [6] concerns the target T3, Inhibitor of nuclear factor kappa-B kinase subunit alpha (Homo sapiens) (UniProt O15111).
T3 sequence (whole entry): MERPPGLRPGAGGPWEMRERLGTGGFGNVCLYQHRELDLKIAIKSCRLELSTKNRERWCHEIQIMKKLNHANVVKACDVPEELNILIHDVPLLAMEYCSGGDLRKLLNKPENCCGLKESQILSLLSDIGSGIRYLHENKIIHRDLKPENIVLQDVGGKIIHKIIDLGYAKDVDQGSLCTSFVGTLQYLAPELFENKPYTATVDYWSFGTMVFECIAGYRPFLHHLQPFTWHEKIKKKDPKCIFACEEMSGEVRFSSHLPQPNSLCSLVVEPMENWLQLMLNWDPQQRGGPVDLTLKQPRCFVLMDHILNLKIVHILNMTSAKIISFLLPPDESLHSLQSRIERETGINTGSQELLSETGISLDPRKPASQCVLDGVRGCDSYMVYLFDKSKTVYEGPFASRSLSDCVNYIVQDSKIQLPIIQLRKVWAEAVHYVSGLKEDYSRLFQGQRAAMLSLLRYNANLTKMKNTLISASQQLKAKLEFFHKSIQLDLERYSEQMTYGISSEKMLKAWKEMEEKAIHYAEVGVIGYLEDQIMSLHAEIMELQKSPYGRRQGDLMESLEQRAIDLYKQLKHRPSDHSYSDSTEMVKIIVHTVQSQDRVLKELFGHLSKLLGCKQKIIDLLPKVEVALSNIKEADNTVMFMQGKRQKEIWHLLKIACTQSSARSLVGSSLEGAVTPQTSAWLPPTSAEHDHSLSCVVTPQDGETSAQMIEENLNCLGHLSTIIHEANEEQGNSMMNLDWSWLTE
Conditions: at 1 µM.

Assay [7] addresses T3, Inhibitor of nuclear factor kappa-B kinase subunit alpha (Homo sapiens). The conditions noted are these: at 10 µM.
Assay [8] has as its target T4, Inhibitor of nuclear factor kappa-B kinase subunit beta (Homo sapiens) (UniProt O14920).
T4 sequence (whole entry): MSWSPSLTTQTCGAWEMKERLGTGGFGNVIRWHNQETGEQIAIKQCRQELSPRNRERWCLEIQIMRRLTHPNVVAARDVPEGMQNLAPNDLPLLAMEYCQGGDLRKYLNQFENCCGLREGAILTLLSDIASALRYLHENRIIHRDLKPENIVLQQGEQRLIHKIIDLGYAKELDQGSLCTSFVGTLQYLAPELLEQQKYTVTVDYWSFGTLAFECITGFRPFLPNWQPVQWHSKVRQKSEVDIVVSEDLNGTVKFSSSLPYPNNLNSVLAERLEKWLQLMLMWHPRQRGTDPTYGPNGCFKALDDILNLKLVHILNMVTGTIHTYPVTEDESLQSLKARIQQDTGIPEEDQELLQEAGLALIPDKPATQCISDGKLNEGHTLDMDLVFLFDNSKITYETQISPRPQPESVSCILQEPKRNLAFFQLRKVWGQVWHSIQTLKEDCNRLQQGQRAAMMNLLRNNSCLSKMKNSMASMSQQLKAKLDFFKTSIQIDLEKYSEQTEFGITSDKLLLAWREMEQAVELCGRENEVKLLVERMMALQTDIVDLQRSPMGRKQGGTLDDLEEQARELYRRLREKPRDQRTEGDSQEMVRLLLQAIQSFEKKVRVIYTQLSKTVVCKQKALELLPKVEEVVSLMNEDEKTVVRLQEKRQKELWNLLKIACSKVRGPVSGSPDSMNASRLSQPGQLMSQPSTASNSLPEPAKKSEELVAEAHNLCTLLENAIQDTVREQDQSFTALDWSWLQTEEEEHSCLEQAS
Conditions: at 1 µM.

Assay [9] addresses T4, Inhibitor of nuclear factor kappa-B kinase subunit beta (Homo sapiens). The conditions noted are these: at 10 µM.
Assay [10] concerns the target Insulin receptor (Homo sapiens) (UniProt P06213). Conditions: at 1 µM.

Insulin-like growth factor 1 receptor (Homo sapiens), sequence (P08069 31-736 limits assumed): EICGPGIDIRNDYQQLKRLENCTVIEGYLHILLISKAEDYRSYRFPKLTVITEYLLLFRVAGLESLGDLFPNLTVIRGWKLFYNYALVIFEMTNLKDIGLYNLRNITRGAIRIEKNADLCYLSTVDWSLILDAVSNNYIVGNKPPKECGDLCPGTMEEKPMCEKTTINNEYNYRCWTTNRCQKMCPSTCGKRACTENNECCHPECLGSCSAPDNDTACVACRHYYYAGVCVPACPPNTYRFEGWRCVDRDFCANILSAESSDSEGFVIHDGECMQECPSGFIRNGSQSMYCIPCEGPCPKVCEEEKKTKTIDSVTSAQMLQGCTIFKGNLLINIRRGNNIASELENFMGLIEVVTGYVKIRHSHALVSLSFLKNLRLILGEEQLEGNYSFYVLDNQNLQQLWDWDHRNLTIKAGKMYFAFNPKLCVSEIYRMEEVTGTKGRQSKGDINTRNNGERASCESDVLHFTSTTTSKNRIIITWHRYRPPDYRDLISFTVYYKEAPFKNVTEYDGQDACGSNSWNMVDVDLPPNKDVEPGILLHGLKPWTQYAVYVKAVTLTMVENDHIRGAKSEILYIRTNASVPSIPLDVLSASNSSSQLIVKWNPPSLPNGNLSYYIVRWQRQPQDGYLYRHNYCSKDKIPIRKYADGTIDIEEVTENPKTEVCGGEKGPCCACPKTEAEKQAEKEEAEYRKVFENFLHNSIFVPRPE
Insulin-like growth factor 1 receptor (Homo sapiens), sequence (P08069 741-1367 limits assumed): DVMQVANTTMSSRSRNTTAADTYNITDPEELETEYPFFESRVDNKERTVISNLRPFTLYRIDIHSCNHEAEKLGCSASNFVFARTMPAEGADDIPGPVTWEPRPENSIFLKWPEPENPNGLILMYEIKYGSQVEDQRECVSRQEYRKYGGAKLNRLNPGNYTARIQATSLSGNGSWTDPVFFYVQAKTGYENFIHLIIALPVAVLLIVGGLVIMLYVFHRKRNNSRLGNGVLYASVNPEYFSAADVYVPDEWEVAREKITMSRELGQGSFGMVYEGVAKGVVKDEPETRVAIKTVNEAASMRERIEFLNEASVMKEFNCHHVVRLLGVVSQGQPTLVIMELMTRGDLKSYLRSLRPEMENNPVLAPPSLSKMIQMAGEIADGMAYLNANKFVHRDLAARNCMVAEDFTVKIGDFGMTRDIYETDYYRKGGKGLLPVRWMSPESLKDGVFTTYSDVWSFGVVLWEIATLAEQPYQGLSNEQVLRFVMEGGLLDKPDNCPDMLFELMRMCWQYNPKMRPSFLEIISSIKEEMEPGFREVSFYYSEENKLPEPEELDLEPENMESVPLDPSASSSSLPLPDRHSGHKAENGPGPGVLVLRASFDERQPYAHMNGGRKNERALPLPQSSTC
Insulin receptor (Homo sapiens), sequence (P06213 28-758 limits assumed): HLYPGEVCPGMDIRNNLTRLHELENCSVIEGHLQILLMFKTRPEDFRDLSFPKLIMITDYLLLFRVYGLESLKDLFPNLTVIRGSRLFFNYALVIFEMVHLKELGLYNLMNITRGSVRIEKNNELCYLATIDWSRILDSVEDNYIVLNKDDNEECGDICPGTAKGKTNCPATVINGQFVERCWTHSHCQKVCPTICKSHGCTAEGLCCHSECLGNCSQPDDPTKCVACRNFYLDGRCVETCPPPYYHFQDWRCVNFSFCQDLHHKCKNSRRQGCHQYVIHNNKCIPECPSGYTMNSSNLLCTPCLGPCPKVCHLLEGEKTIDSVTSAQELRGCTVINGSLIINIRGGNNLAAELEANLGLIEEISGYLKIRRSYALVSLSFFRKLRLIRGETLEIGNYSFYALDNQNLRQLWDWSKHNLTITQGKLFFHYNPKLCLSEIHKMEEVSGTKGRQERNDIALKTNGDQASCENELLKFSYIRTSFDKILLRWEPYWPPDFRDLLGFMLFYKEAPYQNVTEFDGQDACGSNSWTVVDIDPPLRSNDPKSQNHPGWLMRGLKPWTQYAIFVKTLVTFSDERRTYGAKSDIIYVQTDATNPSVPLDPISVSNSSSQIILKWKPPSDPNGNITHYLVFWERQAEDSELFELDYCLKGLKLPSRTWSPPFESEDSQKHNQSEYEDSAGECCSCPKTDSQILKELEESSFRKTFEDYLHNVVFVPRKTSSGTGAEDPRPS
Insulin receptor (Homo sapiens), sequence (P06213 763-1382 limits assumed): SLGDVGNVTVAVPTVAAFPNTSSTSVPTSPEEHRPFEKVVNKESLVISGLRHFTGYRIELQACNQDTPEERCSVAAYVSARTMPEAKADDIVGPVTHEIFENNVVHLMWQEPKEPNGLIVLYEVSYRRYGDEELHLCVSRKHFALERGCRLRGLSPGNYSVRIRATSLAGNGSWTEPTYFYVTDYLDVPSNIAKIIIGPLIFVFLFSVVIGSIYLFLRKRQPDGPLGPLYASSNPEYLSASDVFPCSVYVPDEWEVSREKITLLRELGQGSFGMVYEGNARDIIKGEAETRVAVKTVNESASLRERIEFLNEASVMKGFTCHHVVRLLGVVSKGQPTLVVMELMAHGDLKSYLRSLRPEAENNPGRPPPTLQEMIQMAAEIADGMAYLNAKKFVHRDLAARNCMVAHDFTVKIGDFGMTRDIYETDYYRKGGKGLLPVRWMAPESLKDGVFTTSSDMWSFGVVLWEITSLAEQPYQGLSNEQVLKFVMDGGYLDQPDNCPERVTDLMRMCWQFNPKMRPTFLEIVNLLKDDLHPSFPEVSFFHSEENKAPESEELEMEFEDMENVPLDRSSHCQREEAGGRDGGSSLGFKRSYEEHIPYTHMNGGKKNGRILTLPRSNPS

Turning to `Nc1n[nH]c2nnc(-c3c(-c4ccccc4)nn4ccccc34)cc12`, the residual activity in assay [1] turned out to be 67%; in assay [2] it was 88%; in assay [3], 83%; in assay [4] it was 82%; in assay [5], 76%; in [6], 115%. For the same compound, the residual activity was found to be 107% in [7], 102% in assay [8], 102% in assay [9] and 70% in assay [10].

Values taken from ChEMBL document CHEMBL2218924, “A broad activity screen in support of a chemogenomic map for kinase signalling research and drug discovery” (Biochem J, 2013).
